In PubChem BioAssay AID1445 (SRMLSC, 2008):
Screen size: about 220,000 compounds; about 910 (0.41%) were called active. Only a selection was taken, and actives are over-represented in it overall. Entries with a potency or affinity are not part of this list. Unmarked numbers belong to inactive results.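 The calls were made as follows: active = primary inhibition above the hit cutoff, then over 50% inhibition at one or more dose response concentrations (cut at about 23% in these data, passing the limit was not always enough); inconclusive = conflicting primary data, or primary hits not chosen for dose response; inactive = low primary inhibition, or under 50% at every dose.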

Each molecule was assayed against Aminopeptidase N (Plasmodium falciparum (isolate 3D7)) (UniProt O96935) (assay: P. falciparum M1AAP inhibitors, biochemical, fluorogenic H-Leu-NHMec substrate, 1536-well (AID 1445;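 also: plate controls were DMSO full reaction for no effect and no enzyme background for full effect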)). Settings: recombinant M1AAP, H-Leu-NHMec fluorogenic kinetic assay; at 30 µM, hits give high values unless noted.
Sequence of Aminopeptidase N (Plasmodium falciparum (isolate 3D7)) (O96935 whole entry, looked up): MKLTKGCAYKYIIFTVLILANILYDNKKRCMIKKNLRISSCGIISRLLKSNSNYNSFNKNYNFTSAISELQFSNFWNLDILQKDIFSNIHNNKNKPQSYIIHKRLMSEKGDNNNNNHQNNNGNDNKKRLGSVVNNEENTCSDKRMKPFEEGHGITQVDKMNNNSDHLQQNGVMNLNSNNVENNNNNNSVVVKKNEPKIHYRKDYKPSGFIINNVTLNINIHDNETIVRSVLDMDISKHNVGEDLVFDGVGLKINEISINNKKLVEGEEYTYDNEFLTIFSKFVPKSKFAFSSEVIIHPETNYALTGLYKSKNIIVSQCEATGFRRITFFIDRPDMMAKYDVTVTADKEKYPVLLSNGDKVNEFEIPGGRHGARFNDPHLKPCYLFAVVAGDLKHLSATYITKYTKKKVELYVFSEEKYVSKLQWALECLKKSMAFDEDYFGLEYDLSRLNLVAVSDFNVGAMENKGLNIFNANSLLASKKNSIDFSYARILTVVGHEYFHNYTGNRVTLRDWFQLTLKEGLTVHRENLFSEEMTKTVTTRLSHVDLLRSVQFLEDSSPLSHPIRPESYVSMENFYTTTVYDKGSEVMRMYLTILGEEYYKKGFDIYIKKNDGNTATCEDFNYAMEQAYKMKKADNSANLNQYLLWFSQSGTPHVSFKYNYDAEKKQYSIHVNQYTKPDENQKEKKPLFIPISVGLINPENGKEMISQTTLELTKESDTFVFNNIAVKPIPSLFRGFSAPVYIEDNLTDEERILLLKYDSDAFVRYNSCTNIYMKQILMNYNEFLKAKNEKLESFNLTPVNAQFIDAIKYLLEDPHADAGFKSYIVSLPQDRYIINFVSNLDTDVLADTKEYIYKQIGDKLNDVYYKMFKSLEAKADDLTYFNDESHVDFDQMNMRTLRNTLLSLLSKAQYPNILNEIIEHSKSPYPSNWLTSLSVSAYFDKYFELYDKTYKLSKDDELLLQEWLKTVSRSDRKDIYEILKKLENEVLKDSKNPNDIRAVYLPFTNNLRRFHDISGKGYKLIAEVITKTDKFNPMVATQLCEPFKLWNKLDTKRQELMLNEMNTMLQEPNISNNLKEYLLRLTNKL

Row | Compound | inhibition
1 | O=C(O)CCCC(=O)N1N=C(c2ccccc2)CC1c1cccs1 (stereo not drawn) | -2.7%
2 | CCOC(=O)C1C(=O)CC(C)(O)C(C(=O)OCC)C1c1ccc(Br)cc1 (stereo not drawn) | 11.1%
3 | CC(/C=C1\SC(=S)N(NC(=O)c2ccccc2C)C1=O)=C\c1ccccc1 | 4.17%
4 | COc1cc(/C=N\NC(=O)c2sc(N)nc2C)cc(OC)c1OC | 8.26%
5 | CCOC(=O)N1CCN(C(=O)CCCOc2ccccc2)CC1 | 3.31%
6 | Cc1cccc(-n2ccnc2SCC(=O)Nc2ccc3c(c2)OCCO3)c1 | 3.89%
7 | COc1cc(/C=C2\SC(=S)N(Nc3ccccc3)C2=O)ccc1O | 13.9%
8 | O=C(CN1CCC(NC(=O)c2ccccc2F)CC1)NCc1ccc(F)cc1 | 27.4% (active)
9 | O=C(N/N=C\c1cccnc1)C1c2ccccc2Oc2ccccc21 | 3.5%
10 | C/C=C/c1ccc(OCCOc2ccc(C=O)cc2)c(OC)c1 | 9.05%
11 | Cc1ccc(-c2nc3ncccc3o2)cc1NC(=S)NC(=O)c1ccco1 | 4.38%
12 | COc1ccc(Br)cc1/C=N/NC(=O)C(c1ccncc1)N1CCOCC1 (stereo not drawn) | -2.26%
13 | CCc1cc2c(CN3CCN(CC)CC3)cc(=O)oc2cc1O | -1.87%
14 | CCOc1ccccc1NC(=O)CCNC(=O)c1ccc(Cl)cc1 | -0.92%
15 | Cc1ccc(C)c(-n2c(Cc3cccs3)n[nH]c2=S)c1 | -6.44%
16 | CCN(Cc1ccncc1)C(=O)CCc1nnc(CCc2ccccc2OC)o1 | -2.71%
17 | CCOc1ccccc1NC(=S)NCCCn1ccnc1 | -1.93%
18 | COC(=O)C1=C(Nc2ccc(C)cc2)C=C(C)C(C(=O)OC)C1c1ccc(OC)cc1 (stereo not drawn) | -4%
19 | CCc1ccc(NC(=O)CSCCO)cc1 | -0.74%
20 | COCc1c(Br)c(C)nc(OCC(=O)N/N=C/c2cc(C)n(-c3ccc([N+](=O)[O-])cc3)c2C)c1C#N | 12%
21 | COc1ccc(NC(=O)CN2C(=O)c3ccccc3Sc3ccc(C(=O)N4CCOCC4)cc32)c(OC)c1 | 9.02%
22 | COc1ccc(OCCSc2nnc(CC(=O)Nc3cccc(Cl)c3Cl)n2C)cc1 | 23.6% (active)
23 | O=C(CN1CCC(NC(=O)c2ccc(Br)cc2)CC1)NCc1cccs1 | 17.5%
24 | O=C(OCn1nnc2ccccc2c1=O)c1cc(-c2ccccc2Cl)nc2ccccc12 | 12.3%
25 | COc1cccc(/C=N\NC(=O)c2sc(N)nc2C)c1OC | 24.5% (active)
26 | Cn1c(CNc2nc3ccccc3n2C)nc2ccccc21 | -11.6%
27 | CC(C(=O)Nc1ccc(N2CCOCC2)cc1)N1C(=O)c2ccccc2C1=O (stereo not drawn) | 4.39%
28 | CCCS(=O)(=O)N1CCCC(C(=O)NCc2ccc3c(c2)OCO3)C1 (stereo not drawn) | 4.51%
